Source: PubChem BioAssay (National Center for Advancing Translational Sciences (NCATS))
Shown is part of a subset that was picked to be rich in hits.
Menin MLL FP FL = qHTS Assay for Inhibitors Targeting the Menin-MLL Interaction in MLL Related Leukemias: Competition With Fluorescein Labeled MLL-derived Peptide; Fluorescence polarization, fluorescein-MLL peptide displacement from menin; FP activity change, % at 61.4 µM; 290,000 tested, under 10 active; active = well fitted curve in the direction sought with a large enough effect in the polarisation, not every such curve was filed as active; inconclusive = small, poorly fitted or top-dose-only effect, or effect the other way, or a change in a side signal; inactive = no such curve, though single readings can be large or run the other way; the % refers to the polarisation
Menin MLL FP TR = qHTS Assay for Inhibitors Targeting the Menin-MLL Interaction in MLL Related Leukemias: Competition With Texas Red Labeled MLL-derived Mutant Peptide; O00255; Menin + Texas Red MLL mutant peptide, fluorescence polarization; Potency, µM (series often up to 61.6 µM), hits mostly inhibitors; 270,000 tested, 0.23% active; AID 1768, 2009; active = well fitted inhibition curve with a large enough effect in the polarisation, with a control signal flat, not every such curve was filed as active; inconclusive = small, poorly fitted or top-dose-only effect, or effect the other way, or a change in a side signal; inactive = no such curve, though single readings can be large or run the other way; the % refers to the polarisation
MLL CXXC-DNA inh = qHTS Fluorescence Polarization Assay for Inhibitors of MLL CXXC domain - DNA interaction; 290,000 tested, 0.037% active; Histone-lysine N-methyltransferase 2A (Homo sapiens), Q03164; Potency, µM (doses to about 115 µM), actives largely listed as inhibitors; AID 2662, 2010; MLL-CXXC / FITC-HOXA9 DNA fluorescence polarization; active = well fitted inhibition curve with a large enough effect in the polarisation, with a control signal flat, not every such curve was filed as active; inconclusive = small, poorly fitted or top-dose-only effect, or effect the other way, or a change in a side signal; inactive = no such curve, though single readings can be large or run the other way; the % refers to the polarisation
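Fluorescence polarization: 7 uM MLL-CXXC (stock) preincubated 5 min with compounds, then 50 nM fluorescein-HOX-A9 DNA (stock) added; 30 min ambient. Buffer 50 mM Tris-HCl pH 7.5, 50 mM NaCl, 1 mM DTT, 0.05% BSA.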
MLL CXXC FP-Fl = qHTS Fluorescence Polarization (FP) Assay for Inhibitors of MLL CXXC domain - DNA interaction: Fluorescein FP | MLL CXXC-DNA binding, fluorescein FP | Potency, µM (highest dose often 345 µM), most hits filed as inhibitors | 200 tested, 70% active | shares compounds with MLL CXXC-DNA inh | AID 624160, 2012; also: nearly all actives have a fitted effect of over 80% in size
MLL CXXC FP-TR = qHTS Fluorescence Polarization (FP) Assay for Inhibitors of MLL CXXC domain - DNA interaction: Texas Red FP. 200 tested, 40% active. AID 624161, 2012. Potency, µM (titrated, usually from 345 µM), actives largely listed as inhibitors. MLL CXXC-DNA binding, Texas Red fluorescence polarization. shares compounds with MLL CXXC-DNA inh; also: nearly all actives have a fitted effect of over 75% in size
MLL CXXC HTRF = qHTS Fluorescence Polarization (FP) Assay for Inhibitors of MLL CXXC domain - DNA interaction: HTRF Assay | 210 tested, 30% active | AID 624162, 2012 | MLL CXXC-DNA binding, HTRF, biochemical | shares compounds with MLL CXXC-DNA inh | Potency, µM (top dose mostly 172 µM), actives largely listed as inhibitors; also: nearly all actives have a fitted effect of over 80% in size
Large screens that a line does not name were inactive (follow-up assays come after a bar, where shown). Unless noted, calls follow the shape of the dose curve; as a rule, active = well fitted inhibition curve with a large enough effect; inconclusive = small, poorly fitted or top-dose-only effect; inactive = no such curve, though single readings can be large or run the other way.

Cc1ccc(C=C2C(=O)c3ccccc3C2=O)o1	none
C[C@H](CN1c2ccccc2Sc2cccnc21)N(C)C	MLL CXXC-DNA inh inconclusive
Nc1ccc2cc3ccc(N)cc3nc2c1	Menin MLL FP FL inconclusive, MLL CXXC-DNA inh inconclusive | MLL CXXC FP-Fl 1.1µM | MLL CXXC FP-TR 36µM | MLL CXXC HTRF inconclusive
COc1cccc([C@@H]2Oc3ccc(OC)cc3C(=O)[C@H]2OC(=O)NCCc2ccc(OC)c(OC)c2)c1	none (no result: MLL CXXC-DNA inh)
CCN(CC)CCC(c1ccc(N(C)C)cc1)c1c(OC)cc(OC)c2c1OC(=O)CC2c1ccc(N(C)C)cc1 (stereo unspecified)	Menin MLL FP TR inconclusive (no result: MLL CXXC-DNA inh)
CCN1CCN(c2nc3c(C)cccn3c(=O)c2/C=C(\C#N)C(=O)NCCOC)CC1	MLL CXXC-DNA inh 32µM | MLL CXXC FP-Fl inactive | MLL CXXC FP-TR inactive | MLL CXXC HTRF inactive
NS(=O)(=O)c1ccc(NC2=CC(=O)C(=O)c3ccccc32)cc1	Menin MLL FP TR inconclusive, MLL CXXC-DNA inh inconclusive | MLL CXXC FP-Fl inconclusive | MLL CXXC FP-TR inconclusive | MLL CXXC HTRF inactive
CN1C(=O)C(=O)/C(=C(/O)c2ccc(Br)cc2)C1c1ccc(Cl)cc1 (stereo unspecified)	none
O=C1C=C(O)c2cccc(O)c2C1=O	MLL CXXC-DNA inh inconclusive (no result: Menin MLL FP TR)
O=C(CC(C(=O)N1CCc2ccccc21)n1ccnc1)N1CCc2ccccc2C1 (stereo unspecified)	MLL CXXC-DNA inh 32µM | MLL CXXC FP-Fl inconclusive | MLL CXXC FP-TR inactive | MLL CXXC HTRF inactive
Cc1ccc2cc(N)ccc2n1	none
Cc1ccc(/C=C2/C(=O)c3ccc(C(=O)O)cc3C2=O)o1	Menin MLL FP FL inconclusive, Menin MLL FP TR inconclusive, MLL CXXC-DNA inh 40µM | MLL CXXC FP-Fl inconclusive | MLL CXXC FP-TR inconclusive | MLL CXXC HTRF 39µM
CC[C@H](C)[C@H](NC(=O)[C@H](C)NC(=O)CNC(=O)[C@H](CCCCN)NC(=O)[C@H](CC(N)=O)NC(=O)[C@H](CO)NC(=O)CN)C(=O)N[C@H](C(=O)NCC(=O)N[C@@H](CC(C)C)C(=O)N[C@@H](CCSC)C(=O)O)[C@@H](C)CC	none (no result: MLL CXXC-DNA inh)
COc1cc(C(=O)O[C@H]2C/C(C)=C/CC/C(C)=C/[C@@H](O)C2C(C)C)ccc1O (stereo partly specified)	none (no result: MLL CXXC-DNA inh)
O=C1OC(c2ccc(Cl)cc2)/C(=C(/O)c2ccccc2)C1=O (stereo unspecified)	MLL CXXC-DNA inh inconclusive | MLL CXXC FP-Fl inactive | MLL CXXC FP-TR 126µM | MLL CXXC HTRF inactive
COC(=O)CSC1=C(C#N)C(=O)NC(c2ccccc2)S1 (stereo unspecified)	MLL CXXC-DNA inh inconclusive
O=C(O)c1ccc2c(c1)C(=O)/C(=C/c1ccccc1)C2=O	Menin MLL FP FL inconclusive, Menin MLL FP TR inconclusive
CC1OC2(C)OC(=N)C1(C#N)C(C#N)(C#N)C2c1ccccc1 (stereo unspecified)	none
COc1ccc(-c2nn(-c3ccccc3)cc2/C=C/C(=O)OCC(=O)Nc2ccc(C#N)cc2)cc1	Menin MLL FP TR inconclusive, MLL CXXC-DNA inh inconclusive | MLL CXXC FP-Fl inactive | MLL CXXC FP-TR inconclusive | MLL CXXC HTRF inactive
CCC(C(=O)O)C1OC(C(C)C(O)C(C)C(=O)C(CC)C2OC3(C=CC(O)C4(CCC(C)(C5CCC(O)(CC)C(C)O5)O4)O3)C(C)CC2C)C(C)CC1C (stereo unspecified)	none
C#CCOc1ccc(/C=C2/C(=O)N(c3cccc(C(=O)O)c3)N=C2C)cc1OC	Menin MLL FP TR inconclusive, MLL CXXC-DNA inh 45µM | MLL CXXC FP-Fl 45µM | MLL CXXC FP-TR 71µM | MLL CXXC HTRF 97µM
CCCCc1nc2c(c3c1C[C@H](C)OC3)CN(C(=O)Nc1ccc(OC)cc1)CC2	none (no result: MLL CXXC-DNA inh)
CCCCC1OC2(C)OC(=N)C1(C#N)C(C#N)(C#N)C2c1ccccc1 (stereo unspecified)	Menin MLL FP FL inconclusive, MLL CXXC-DNA inh 22µM | MLL CXXC FP-Fl 28µM | MLL CXXC FP-TR inconclusive | MLL CXXC HTRF inactive
Cc1ccc(NC2=CC(=O)C(=O)c3ccccc32)cc1	none
O=C(O)c1ccc2c(c1)C(=O)/C(=C\c1ccco1)C2=O	Menin MLL FP TR inconclusive, MLL CXXC-DNA inh 32µM | MLL CXXC FP-Fl 22µM | MLL CXXC FP-TR inactive | MLL CXXC HTRF 49µM
CC1=CC(=O)c2c(O)ccc(O)c2C1=O	Menin MLL FP FL inconclusive, Menin MLL FP TR inconclusive, MLL CXXC-DNA inh 32µM
CCCCNC(=O)CC(C(=O)N1CCc2ccccc21)n1ccnc1 (stereo unspecified)	none
CC(C)C[C@H](NC(=O)[C@H](C)NC(=O)CNC(=O)[C@H](CCCCN)NC(=O)[C@H](CCCN=C(N)N)NC(=O)[C@H](C)NC(=O)[C@H](Cc1ccccc1)NC(=O)[C@@H](N)CCCN=C(N)N)C(=O)N[C@@H](CCCN=C(N)N)C(=O)N[C@@H](CCC(N)=O)C(=O)N[C@@H](CCCCN)C(=O)N[C@@H](CC(N)=O)C(=O)N[C@H](C(N)=O)C(C)C	Menin MLL FP TR inconclusive (no result: MLL CXXC-DNA inh)
COc1ccc(-c2nnc3n2N=C(c2ccc(OC)c(OC)c2)CS3)cc1	none (no result: MLL CXXC-DNA inh)
C[C@@]12C=Cc3occc3[C@H]1CC[C@@]13C[C@@H](CC[C@H]12)[C@@](O)(CO)C3	none (no result: MLL CXXC-DNA inh)
Cc1ccc2cc(NC(=O)Cc3ccccc3)ccc2n1	none (no result: Menin MLL FP TR)
COc1ccc(-c2nn(-c3ccccc3)cc2/C=C/C(=O)OCC(=O)Nc2cccc(C#N)c2)cc1	Menin MLL FP TR inconclusive
Cc1cc(N)c2cc(NC(=O)Nc3ccc4nc(C)cc(N)c4c3)ccc2n1	Menin MLL FP TR 16µM (no result: MLL CXXC-DNA inh) | MLL CXXC FP-Fl 8.9µM | MLL CXXC FP-TR inconclusive | MLL CXXC HTRF 9.7µM
COc1cc(/C=C2/C(=O)N(c3ccc(C(=O)O)cc3)N=C2C)cc(OC)c1O	Menin MLL FP TR inconclusive
CC[C@H](C)[C@H](NC(=O)[C@H](CC(=O)O)NC(=O)[C@H](CC(C)C)NC(=O)[C@H](NC(C)=O)C(c1ccccc1)c1ccccc1)C(=O)N[C@H](C(=O)N[C@@H](Cc1c[nH]c2ccccc12)C(=O)O)[C@@H](C)CC	none (no result: MLL CXXC-DNA inh)
CSC1=C(C#N)C(=O)NC(c2ccccc2O)S1 (stereo unspecified)	MLL CXXC-DNA inh 13µM (no result: Menin MLL FP TR) | MLL CXXC FP-Fl 80µM | MLL CXXC FP-TR inactive | MLL CXXC HTRF inconclusive
COCCNC(=O)/C(C#N)=C/c1c(N2CCN(C)CC2)nc2c(C)cccn2c1=O	none
C=CCN1c2ccccc2[C@]23C[C@@H](C(=O)OC)N(S(=O)(=O)c4cccs4)C2=NC(C(=O)OC)=C(C(=O)OC)[C@H]13	none (no result: MLL CXXC-DNA inh)
